Activity calls are given as the source filed them.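 How the source made its calls, unless noted: active means inhibition at or above 50% at 10 µM; inactive means inhibition below 50%.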
Experiments:
[1] = inhibitors of TNFa-induced NFkB p65 translocation, primary screen, imaging, HUVEC, MLSMR starter and 10KST1 sets (AID 438;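 active means inhibition above 20% together with a positive visual image hit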;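 further: compound added about 3h40 before a 20 min TNFalpha stimulation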;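 on inhibition: signal is the nuclear over cytoplasmic p65 intensity ratio per well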); conditions: HUVEC TNFa-induced p65 nuclear translocation; cell count: measured here: nuclei count (cytotoxicity indicator), at 2.08 µM; inhibition: at 2 µM, stronger effect = higher value, 0% TNFa-plus-vehicle, 100% no-TNFa wells
[2] = inhibitors of mutant huntingtin aggregation, primary screen, imaging, exon1htt(103Q)mCFP cells, high-content imaging (AID 483;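 active means visual image review flags a hit and inhibition of aggregation exceeds 20%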;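 further: compound exposure lasted 3 days before fixation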;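 on nuclei count: percent of the per-plate median nuclei count of sample wells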); conditions: exon1htt(103Q)mCFP cell line, aggregate imaging, at 2 µM; inhibition of aggregation: stronger effect = higher value; nuclei count: measured here: cell count, toxicity
[3] = inhibitors of E-selectin induction by TNFa, primary screen, imaging, HUVEC, immunofluorescence, MLSMR starter and 10KST1 sets (AID 487;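 active means visually confirmed hit in the image check and inhibition above 20%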;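 on inhibition: signal is fraction of cell area covered by stained E-selectin grains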;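 on nuclei count: 100% = median nuclei count of all wells on the same plate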); conditions: HUVEC TNFalpha-induced E-selectin immunofluorescence imaging, at 2 µM; inhibition: stronger effect = higher value; nuclei count: measured here: cell number, toxicity
[4] = target: Voltage-gated potassium channel subunit beta-2 (Rattus norvegicus) (UniProt P62483); experiment: KvBeta enzyme negative modulators, primary screen, biochemical, NADPH fluorescence (AID 622;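 active means fluorescence slope higher than the sample average by over 3 SD, cut at about -0.22 in these data, passing the limit was not always enough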;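 further: slope of raw intensity against log time taken from 70 to 1610 s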); conditions: recombinant KvBeta, 4-cyanobenzaldehyde reduction, at 10 µM, stronger effect = higher value
[5] = target: Voltage-gated potassium channel subunit beta-2 (Rattus norvegicus) (UniProt P62483); experiment: KvBeta positive modulators, primary screen, biochemical, NADPH fluorescence (AID 623;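 active means NADPH fluorescence slope more negative than the mean of all samples by about 3 SD, 99.7% confidence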;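 further: fluorescence intensity change per second fitted from 20 to 320 s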); conditions: Recombinant KvBeta, NADPH fluorescence decrease slope, 10 min; at 10 µM; stronger effect = lower value
[6] = target: Alpha-2C adrenergic receptor (Homo sapiens) (UniProt P18825); experiment: modulators of alpha2C/GIRK thallium flux, primary screen, cell-based, HEK293 alpha2C/GIRK1/2 (AID 624;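 active means fluorescence slope after compound addition differing from the mean of all screened samples at 99.7% confidence, in either direction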;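 further: slope of fluorescence ratio to pre-addition baseline per second over 15 to 24 s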); conditions: thallium flux BTC fluorescence, at 10 µM, actives lie on both sides
[7] = inhibitors of Sendai virus-induced IRF3 signaling, primary screen, TLR/RLR signaling modifier project, cell-based, Sendai virus stimulus, luciferase, 10K MLSCN set (AID 602276); conditions: HEK293 RL24 IRF3 luciferase reporter, at 10 µM, stronger effect = higher value;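 further: firefly luciferase from ISG56 promoter only with Renilla not read in this screen; 0% = Sendai virus plus DMSO and 100% = medium plus DMSO without virus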
[8] = inhibitors of poly I:C-induced TLR3 signaling, primary screen, cell-based, poly I:C stimulus, luciferase, 10K MLSCN set (AID 602277;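 active means inhibition of the reporter signal at or above 50%; inactive means inhibition below 50%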); conditions: HEK293-TLR3 RL24 IRF3 luciferase reporter, at 10 µM, stronger effect = higher value

Voltage-gated potassium channel subunit beta-2 (Rattus norvegicus), sequence (P62483 whole entry, looked up): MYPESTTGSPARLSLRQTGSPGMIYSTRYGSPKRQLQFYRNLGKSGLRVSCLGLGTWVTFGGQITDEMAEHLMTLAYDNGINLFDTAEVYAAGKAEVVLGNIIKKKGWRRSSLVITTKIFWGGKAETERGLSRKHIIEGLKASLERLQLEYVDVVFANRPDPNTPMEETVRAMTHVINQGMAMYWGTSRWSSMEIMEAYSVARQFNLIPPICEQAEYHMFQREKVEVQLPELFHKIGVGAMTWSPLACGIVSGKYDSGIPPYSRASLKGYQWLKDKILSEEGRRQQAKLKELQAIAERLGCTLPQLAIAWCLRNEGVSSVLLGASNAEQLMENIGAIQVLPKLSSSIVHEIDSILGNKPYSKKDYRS
Alpha-2C adrenergic receptor (Homo sapiens), sequence (P18825 whole entry, looked up): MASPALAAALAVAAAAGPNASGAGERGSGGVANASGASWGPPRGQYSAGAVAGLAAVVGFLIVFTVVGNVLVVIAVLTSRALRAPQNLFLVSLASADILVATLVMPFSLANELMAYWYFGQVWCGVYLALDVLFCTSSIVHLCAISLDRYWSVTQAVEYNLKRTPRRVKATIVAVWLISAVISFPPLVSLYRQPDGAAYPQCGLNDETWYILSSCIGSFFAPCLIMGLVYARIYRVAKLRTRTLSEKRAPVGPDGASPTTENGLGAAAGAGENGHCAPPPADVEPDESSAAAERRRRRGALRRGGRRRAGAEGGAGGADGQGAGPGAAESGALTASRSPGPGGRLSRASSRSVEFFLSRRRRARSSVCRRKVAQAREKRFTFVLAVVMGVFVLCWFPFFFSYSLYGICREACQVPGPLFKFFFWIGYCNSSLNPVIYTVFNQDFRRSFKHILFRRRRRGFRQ

Structure (SMILES)	cell count [1]	inhibition [1]	inhibition of aggregation [2]	nuclei count [2]	inhibition [3]	nuclei count [3]	fluorescence slope [4]	NADPH fluorescence slope [5]	slope [6]	inhibition [7]	inhibition [8]
COc1ccc(-c2ccc(Nc3ccc(S(=O)(=O)N4CCCC4)cc3)nn2)cc1OC	702	-6.1% (inactive)	-4.9% (inactive)	103%	-94.1% (inactive)	109%	-0.601 (inactive)	-4.3e-05 (inactive)	0.004 (inactive)	-5.55% (inactive)	-13.6% (inactive)
Cc1cc(NC(=O)c2cccc(S(=O)(=O)N3CC(c4ccccc4)CC3=O)c2)no1 (centres undefined)	873	-1.2% (inactive)	2.3% (inactive)	107%	-44.9% (inactive)	121%	-0.562 (inactive)	-5.1e-05 (inactive)	0.00664 (inactive)	8.54% (inactive)	25.9% (inactive)
COc1ccc(C(=O)N(CCCO)Cc2cc3c(C)ccc(C)c3[nH]c2=O)cc1OC	647	-3% (inactive)	12.4% (inactive)	91.4%	19.2% (inactive)	86.7%	-0.389 (inactive)	-0.00013 (inactive)	0.00636 (inactive)	8.26% (inactive)	19% (inactive)
CCCn1c(C)cc(C(=O)COc2ncnc3sccc23)c1C	312	2.9% (inactive)	11.2% (inactive)	65.8%	-66.8% (inactive)	115%	-0.556 (inactive)	2.3e-05 (inactive)	0.00512 (inactive)	-64% (inactive)	-108% (inactive)
COc1c(Br)cc2c(C)c(C(=O)O)oc2c1Br	472	3.5% (inactive)	-9.2% (inactive)	95.6%	-26.9% (inactive)	112%	-0.443 (inactive)	-0.000118 (inactive)	0.00602 (inactive)	9.89% (inactive)	18.8% (inactive)
Cc1noc(C)c1CSc1ccccc1C(=O)N1CCN(c2ccccc2)CC1	427	-1.2% (inactive)	-3.3% (inactive)	95.9%	14.6% (inactive)	105%	-0.482 (inactive)	1.7e-05 (inactive)	0.00481 (inactive)	1.46% (inactive)	7.95% (inactive)
C=CCSC1=C(C#N)C(c2ccccc2)CC(=O)N1 (centres undefined)	486	-1.6% (inactive)	1.6% (inactive)	101%	-112% (inactive)	104%	-0.527 (inactive)	8.1e-07 (inactive)	0.00534 (inactive)	6.68% (inactive)	8.17% (inactive)
CCOCCCNC(=O)C1CC(=O)N(C2CCCC2)C1 (centres undefined)	536	-6.8% (inactive)	1.5% (inactive)	103%	11.6% (inactive)	118%	-0.495 (inactive)	-1.6e-05 (inactive)	0.00627 (inactive)	15.9% (inactive)	18.9% (inactive)
C=CCOc1ccc(/C=N/n2cncn2)cc1OC	517	-8.8% (inactive)	23.9% (inactive)	76.3%	-39.8% (inactive)	81.6%	-0.58 (inactive)	2.1e-05 (inactive)	0.00496 (inactive)	-10.2% (inactive)	5.53% (inactive)

— PubChem BioAssay
